Inconclusive results are not listed. The source made the active and inactive calls. Unless noted, the call rests on the fitted dose curve; in most records, active means well fitted curve in either direction with a large enough effect (not every such curve was filed as active); inconclusive means small, poorly fitted or top-dose-only effect, or another doubt; inactive means flat fitted curve, though single readings scatter.
Assays:
[1] = AP1 Signaling Pathway (AID 357); conditions: ME-180 AP-1-bla reporter, EGF-induced, beta-lactamase ratio, 5 h; at 17.2 µM (top of the series) unless noted;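 further: ME-180 reporter cells stimulated with EGF at its EC50 level; on the % scale 0 is the no-effect control and ±100 the full control effect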
Outline: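 Cells are seeded overnight, exposed to compound titrations and an EC50 level of EGF for 5 hours at 37 °C, then loaded with CCF4 dye for 2.5 hours. Beta-lactamase activity under the AP-1 element is read as a blue/green ratio.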

[2] = Stat Signaling Pathway (AID 446); conditions: ME-180 SIE beta-lactamase reporter, IL-6 stimulated, 5 h; at 17.2 µM (top of the series) unless noted;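 further: ME-180 cervical cancer cells given 40 pM IL-6 alongside compound; SIE-controlled beta-lactamase reporter measured as 460/530 nm FRET emission ratio; on the % scale 0 is the no-effect control and ±100 the full control effect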
Outline: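 Reporter line: ME-180 cervical carcinoma, SIE-beta-lactamase. Treatment: compound with 40 pM IL-6, 5 hrs, 37 C, in low-serum OPTI-MEM with 10 mM HEPES pH 7.3. Detection: 460/530 nm fluorescence.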

[3] = target: Glucocorticoid receptor (Homo sapiens) (UniProt P04150); test: GR-GFP Redistribution (AID 450;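 active means compounds whose dose series gives a full or clear partial fitted curve of increased nuclear translocation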; further: potency means the concentration at half of the fitted maximal effect)
[4] = target: Glucocorticoid receptor (Homo sapiens) (UniProt P04150); test: GR-EFC Redistribution (AID 451; calls by dose curve; further: potency means the concentration at half of the fitted maximal effect); conditions: CHO-K1 GR-EFC translocation, beta-gal luminescence, 2 h
Outline: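 Translocation of GR-ED fusion to nuclear EA restores b-gal, read by luminescence after 1 h room-temperature detection. Engineered CHO-K1 biosensor cells, 1,000/well, exposed 2 h at 37 C to titrations up to 46 uM final.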

[5] = target: Mitogen-activated protein kinase 10 (Mus musculus) (UniProt Q61831); test: JNK3 AlphaScreen Assay (AID 530);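 further: kinase came from lysate of stimulated human HepG2 cells; signal reports phosphorylation of biotinylated GST-cJun 1-79 at Ser73 with 10 µM ATP; on the % scale 0 is the no-effect control and ±100 the full control effect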
Outline: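 Room-temperature AlphaScreen kinase assay; pre-activated HepG2 lysate as JNK3 source, biotin-GST-cJun(1-79) substrate, 10 uM ATP, compound 15 min preincubation.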

[6] = target: 3',5'-cyclic-AMP phosphodiesterase 4B (Homo sapiens) (UniProt Q07343); test: qHTS Assay for Inhibitors of PDE-IV (AID 607; active means well fitted activation curve with a large enough effect in the main read-out, with a control signal flat, not every such curve was filed as active; further: % of control where 0% means no effect)
Outline: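 Cell-based read-out of cAMP via a modified cyclic nucleotide-gated channel and membrane potential dye (535/590 nm) in HEK293 cells expressing PDE4 endogenously. Compounds tested up to 22.9 uM final; 100 uM RO 20-1724 reference.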

[7] = target: Cytochrome P450 3A4 (Homo sapiens) (UniProt P08684); test: qHTS Assay for Inhibitors and Substrates of Cytochrome P450 3A4 (AID 884; active means well fitted curve in the direction sought with a large enough effect; an effect the other way counts as inactive or inconclusive; further: on the % scale 0 is the no-effect control and ±100 the full control effect; nearly all actives have a fitted effect of over 50% in size)
Outline: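 20 nM human CYP3A4 with 25 uM Luciferin-PPXE (at KM) in 200 mM KPO4, preincubated 10 min with compound; NADPH regeneration started a 60 min RT reaction. Luciferin detected by luminescence, normalized to 57 uM ketoconazole as full inhibition.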

[8] = Confirmation and Secondary Assay for Modulators of Hemoglobin Beta Chain Splicing at IVS2 654 locus (AID 910; active means well fitted curve in the direction sought with a large enough effect; an effect the other way counts as inactive or inconclusive;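 further: HeLa cells stably carrying EGFP split by mutant beta-globin IVS2-654 intron; per-well total GFP intensity by laser scanning cytometry after 2-day treatment; % of control where 0% means no effect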)
Outline: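 Readout: per-well total peak green fluorescence (488 nm ex, 500–520 nm em) from objects 5–250 µm, reflecting correct splicing of an EGFP-654 reporter. Compounds were applied for 2 days at 37 °C to overnight-plated HeLa EGFP-654 cells; controls were DMSO and 500 nM IVS2-654 PNA.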

[9] = target: Ubiquitin carboxyl-terminal hydrolase 1 (Homo sapiens) (UniProt O94782); test: Inhibitors of USP1/UAF1: Pilot qHTS (AID 504865; active means well fitted curve in the direction sought with a large enough effect; an effect the other way counts as inactive or inconclusive; further: nearly all actives have a fitted effect of over 35% in size; further: potency means the concentration at half of the fitted maximal effect)
Outline: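 1nM USP1/UAF1 + cpd, 15 min RT; start w/ Ub-Rho 150nM final; kinetic FL 480/540 nm, 6 reads q60 s. Buffer 50mM HEPES pH 7.8, 0.5mM EDTA, 1mM TCEP, 0.01% Tween-20, 0.1 mg/ml BSA.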

[10] = target: Estrogen receptor (Homo sapiens) (UniProt P03372); test: qHTS assay for small molecule agonists of estrogen receptor alpha signaling (AID 588514; calls by dose curve;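 further: 0% = vehicle only and 100% = reference agonist; nearly all actives have a fitted effect of over 70% in size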)
Outline: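 Reporter-gene assay. […] controls beta-lactamase in HEK 293 GripTite cells; after 18 hrs with compound, CCF4 substrate is added for 2 hrs and fluorescence is read.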

[11] = target: Androgen receptor (Homo sapiens) (UniProt P10275); test: qHTS assay for small molecule antagonists of androgen receptor signaling (AID 588516; active means well fitted curve in the direction sought with a large enough effect in the signal ratio, with a control signal flat, not every such curve was filed as active; the % refers to the signal ratio; further: on the % scale 0 is the no-effect control and ±100 the full control effect)
Outline: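 HEK293 AR-UAS-bla cells, 10% dialyzed FBS medium; cpd titration + R1881 10 nM final, 16 h 37 C; CCF4 2 h RT; FRET ratio; IC50/efficacy via Hill fit.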

[12] = target: Bile acid receptor (Homo sapiens) (UniProt Q96RI1); test: qHTS assay for small molecule antagonists of farnesoid X receptor signaling (AID 588526; calls by dose curve; further: on the % scale 0 is the no-effect control and ±100 the full control effect)
Outline: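 Beta-lactamase reporter antagonist mode: HEK293T FXR-UAS-bla cells, titrated compound, CDCA stimulation, 16 h 37 C, CCF4 dye 2 h RT. Data normalized to CDCA 50 uM and DMSO; Hill-fit IC50.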

[13] = target: Glucocorticoid receptor (Homo sapiens) (UniProt P04150); test: qHTS assay for small molecule agonists of glucocorticoid receptor signaling (AID 588532; active means well fitted curve in the direction sought with a large enough effect in the signal ratio, with a control signal flat; the % refers to the signal ratio;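 further: 100% = dexamethasone at 0.1 µM and 0% = DMSO only wells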); conditions: HeLa MMTV-bla, beta-lactamase ratio, agonist, 18 h; stronger effect = higher value; percent of dexamethasone control, DMSO zero
Outline: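 Agonist-mode qHTS: GRE-driven beta-lactamase in HeLa cells exposed 18 h to titrated compounds (up to 92 uM), then CCF4 ratio read after 2 h at RT; Hill-fitted EC50, efficacy relative to 0.1 uM dexamethasone.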

[14] = qHTS assay for small molecule antagonists of peroxisome proliferator-activated receptor delta signaling (AID 588535; active means well fitted inhibition curve with a large enough effect in the signal ratio, with a control signal flat, not every such curve was filed as active; the % refers to the signal ratio;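 on max response: cells co-treated with a PPAR-delta agonist as stimulator during compound exposure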); conditions: HEK293T PPARd-UAS-bla, beta-lactamase FRET ratio, 18 h; 460 nm channel
Outline: (§1)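 Cell-based beta-lactamase assay in antagonist mode: 4000 HEK293T PPAR-delta-UAS-bla cells per well, 5 hr preincubation then 18 hr compound incubation at 37 C. IC50 obtained by Hill equation fitting.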

[15] = target: Peroxisome proliferator-activated receptor delta (Homo sapiens) (UniProt Q03181); test: as above
Outline: as §1

[16] = target: Peroxisome proliferator-activated receptor gamma (Homo sapiens) (UniProt P37231); test: qHTS assay for small molecule agonists of peroxisome proliferator-activated receptor gamma signaling (AID 588536; active means well fitted curve in the direction sought with a large enough effect in the signal ratio, with a control signal flat, not every such curve was filed as active; the % refers to the signal ratio;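 further: 0% = DMSO basal wells and 100% = rosiglitazone at 2 µM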)
Outline: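 Ratiometric blue/green fluorescence (405 nm excitation; 460 and 530 nm emission) from CCF4-loaded HEK293 reporter cells serves as signal. Exposure to test compounds lasts 16 h at 37 C in medium containing 1% charcoal/dextran-treated serum.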

[17] = target: Vitamin D3 receptor (Homo sapiens) (UniProt P11473); test: qHTS assay for small molecule antagonists of vitamin D receptor signaling (AID 588541; calls by dose curve)
Outline: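 Antagonist-mode beta-lactamase reporter assay: HEK293T VDR-UAS-bla cells were exposed to titrated compound alongside 1-alpha,25-dihydroxyvitamin D3 at 3 nM final for 16 h. Values were normalized to the 50 nM agonist control and DMSO basal, with IC50 and efficacy from Hill equation fits.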

[18] = target: Vitamin D3 receptor (Homo sapiens) (UniProt P11473); test: qHTS assay for small molecule agonists of vitamin D receptor signaling (AID 588543; calls by dose curve;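 further: 0% = DMSO basal and 100% = reference agonist control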)
Outline: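 β-lactamase reporter, VDR-UAS-bla HEK293T, agonist mode. Cells plated 5 h at 37 °C, compound titration 16 h at 37 °C, CCF4 dye 2 h RT, ratio 460/530 nm. Hill fit → EC50, efficacy vs 50 nM 1α,25-(OH)2D3.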

[19] = target: Luciferin 4-monooxygenase (Photinus pyralis) (UniProt P08659); test: Biochemical firefly luciferase enzyme assay for NPC (AID 624030; active means well fitted curve in the direction sought with a large enough effect; an effect the other way counts as inactive or inconclusive;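 further: purified P. pyralis luciferase at 10 nM with luciferin and ATP substrate; 0% = DMSO and -100% = full luciferase inhibition by PTC124 control; nearly all actives have a fitted effect of over 70% in size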)
Outline: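 Direct inhibition of firefly luciferase enzyme (10 nM final, 50 mM Tris Acetate) assessed by luminescence within 5 minutes. Percent activity scaled between DMSO and PTC124 positive control, with concentration-effect curves classified by fit quality and response.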

[20] = qHTS assay for environmental chemicals that activate the Aryl hydrocarbon Receptor (AhR) signaling pathway (AID 651777; active means well fitted curve in the direction sought with a large enough effect; an effect the other way counts as inactive or inconclusive; further: % of control where 0% means no effect; nearly all actives have a fitted effect of over 15% in size); conditions: 1A2-DRE human hepatoma cells, luciferase, 24 h; activation: stronger effect = higher value
Outline: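 Reporter gene assay: hepatoma cells with DRE/CYP1A2-luciferase, 24 hr compound incubation at 37 C, 5% CO2, luminescence after One-Glo (30 min, RT).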

[21] = qHTS assay for small molecule agonists of the antioxidant response element (ARE) signaling pathway measured by Nrf2-dependant transcriptional activity (AID 720636; active means well fitted curve in the direction sought with a large enough effect in the repeat runs; an effect the other way counts as inactive or inconclusive;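 further: HepG2 cells with an ARE-driven luciferase reporter; % of control where 0% means no effect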)
Outline: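 Nrf2-dependent transcription is measured in ARE-luc HepG2 cells: compound is applied for 16 hr at 37 C after a 6 hr attachment period, and luciferase activity is quantified by luminescence using ONE-Glo.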

[22] = qHTS assay for small molecule agonists of the antioxidant response element (ARE) signaling pathway measured by Nrf2-dependant transcriptional activity - cell viability counter screen (AID 720653; active means well fitted curve in the direction sought with a large enough effect in the repeat runs; an effect the other way counts as inactive or inconclusive; further: on the % scale 0 is the no-effect control and ±100 the full control effect); conditions: ARE-bla HepG2 viability, CellTiter-Glo ATP luminescence, 16 h; max response: stronger effect = lower value
Outline: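 Cytotoxicity counter screen: intracellular ATP quantified by CellTiter-Glo luminescence in the same ARE-bla HepG2 plates, after 16 h compound exposure and a 2 h beta-lactamase substrate step.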

[23] = qHTS assay for cell viability of HEK293 cells (AID 743288; active means well fitted curve in the direction sought with a large enough effect; an effect the other way counts as inactive or inconclusive; further: on the % scale 0 is the no-effect control and ±100 the full control effect; nearly all actives have a fitted effect of over 50% in size); conditions: ATP luminescence (CellTiter-Glo), 18 h; max response: stronger effect = lower value
Outline: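 Environmental chemicals tested in qHTS format against parental HEK293 cells; 18 h treatment, 37 C; read-out ATP luminescence (CellTiter-Glo), 30 min RT development.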

[24] = qHTS assay for cell viability of the p53RE-bla HCT-116 cell line (AID 743292; active means well fitted curve in the direction sought with a large enough effect; an effect the other way counts as inactive or inconclusive; further: on the % scale 0 is the no-effect control and ±100 the full control effect; nearly all actives have a fitted effect of over 55% in size)
Outline: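 ATP-based luminescence, 16 h compound exposure at 37 C, p53RE-bla HCT-116 cells at 4,000/well.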

[25] = target: Nuclear receptor subfamily 1 group I member 2 (Rattus norvegicus) (UniProt Q9R1A7); test: qHTS assay for small molecule activators of the rat pregnane X receptor (rPXR) signaling pathway (AID 651751; call rule not given here; further: 0% is about no effect); conditions: rPXR reporter cells, luciferase (One-Glo), 24 h
[26] = qHTS assay for small molecule activators of the human pregnane X receptor (PXR) signaling pathway (AID 720659; call rule not given here; further: 0% is about no effect)
[27] = target: Cytochrome P450 3A4 (Homo sapiens) (UniProt P08684); test: qHTS Assay for Activators of Cytochrome P450 3A4 (AID 885; active means well fitted curve in the direction sought with a large enough effect; an effect the other way counts as inactive or inconclusive; further: nearly all actives have a fitted effect of over 65% in size)
Outline: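 Signal was normalized against complete inhibition by 57 uM ketoconazole. The reaction used 20nM CYP3A4 with 25uM Luciferin-PPXE, 10-min compound preincubation and a 60-min NADPH-supported step at RT.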

Sequence of Glucocorticoid receptor (Homo sapiens) (P04150 whole entry, looked up, the tested form may be a part): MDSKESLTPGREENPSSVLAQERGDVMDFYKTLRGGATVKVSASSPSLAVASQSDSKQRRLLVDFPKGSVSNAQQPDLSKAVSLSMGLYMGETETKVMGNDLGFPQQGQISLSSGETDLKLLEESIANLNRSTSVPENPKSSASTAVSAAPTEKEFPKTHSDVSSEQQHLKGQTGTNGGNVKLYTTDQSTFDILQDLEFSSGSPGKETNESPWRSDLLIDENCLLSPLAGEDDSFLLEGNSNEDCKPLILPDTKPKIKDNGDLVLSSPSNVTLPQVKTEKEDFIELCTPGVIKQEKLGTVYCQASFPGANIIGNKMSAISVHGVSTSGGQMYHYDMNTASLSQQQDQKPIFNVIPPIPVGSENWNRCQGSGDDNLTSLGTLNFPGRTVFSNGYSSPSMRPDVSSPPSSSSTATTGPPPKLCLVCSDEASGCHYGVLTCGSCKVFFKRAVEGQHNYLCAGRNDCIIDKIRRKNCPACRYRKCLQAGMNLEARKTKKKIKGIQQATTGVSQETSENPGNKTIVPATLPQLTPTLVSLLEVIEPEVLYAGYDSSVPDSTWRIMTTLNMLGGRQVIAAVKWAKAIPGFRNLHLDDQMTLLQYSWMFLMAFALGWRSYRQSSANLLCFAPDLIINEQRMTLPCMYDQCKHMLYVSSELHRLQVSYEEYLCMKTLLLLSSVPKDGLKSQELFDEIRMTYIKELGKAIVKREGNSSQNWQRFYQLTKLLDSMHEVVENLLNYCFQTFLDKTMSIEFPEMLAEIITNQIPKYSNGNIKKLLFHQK
Sequence of Ubiquitin carboxyl-terminal hydrolase 1 (Homo sapiens) (O94782 whole entry, looked up): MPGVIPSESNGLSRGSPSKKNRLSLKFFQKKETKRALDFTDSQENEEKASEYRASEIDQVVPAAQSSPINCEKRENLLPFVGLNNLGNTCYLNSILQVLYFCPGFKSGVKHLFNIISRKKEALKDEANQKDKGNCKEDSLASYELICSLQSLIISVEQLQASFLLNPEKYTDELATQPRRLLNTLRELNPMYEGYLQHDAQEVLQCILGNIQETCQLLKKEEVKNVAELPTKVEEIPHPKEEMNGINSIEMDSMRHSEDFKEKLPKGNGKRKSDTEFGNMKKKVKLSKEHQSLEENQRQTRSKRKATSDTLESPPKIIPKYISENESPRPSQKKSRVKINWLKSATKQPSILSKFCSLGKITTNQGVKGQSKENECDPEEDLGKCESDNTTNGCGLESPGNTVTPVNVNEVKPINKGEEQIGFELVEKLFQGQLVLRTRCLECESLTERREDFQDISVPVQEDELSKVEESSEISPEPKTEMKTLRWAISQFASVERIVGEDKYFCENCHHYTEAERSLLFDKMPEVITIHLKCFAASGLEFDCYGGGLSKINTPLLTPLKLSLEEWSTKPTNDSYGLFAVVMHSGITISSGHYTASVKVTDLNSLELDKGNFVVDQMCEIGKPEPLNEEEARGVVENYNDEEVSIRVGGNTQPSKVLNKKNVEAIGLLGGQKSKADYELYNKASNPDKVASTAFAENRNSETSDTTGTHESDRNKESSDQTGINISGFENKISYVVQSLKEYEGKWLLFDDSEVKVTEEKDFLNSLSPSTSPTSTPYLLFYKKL
Sequence of Cytochrome P450 3A4 (Homo sapiens) (P08684 whole entry, looked up): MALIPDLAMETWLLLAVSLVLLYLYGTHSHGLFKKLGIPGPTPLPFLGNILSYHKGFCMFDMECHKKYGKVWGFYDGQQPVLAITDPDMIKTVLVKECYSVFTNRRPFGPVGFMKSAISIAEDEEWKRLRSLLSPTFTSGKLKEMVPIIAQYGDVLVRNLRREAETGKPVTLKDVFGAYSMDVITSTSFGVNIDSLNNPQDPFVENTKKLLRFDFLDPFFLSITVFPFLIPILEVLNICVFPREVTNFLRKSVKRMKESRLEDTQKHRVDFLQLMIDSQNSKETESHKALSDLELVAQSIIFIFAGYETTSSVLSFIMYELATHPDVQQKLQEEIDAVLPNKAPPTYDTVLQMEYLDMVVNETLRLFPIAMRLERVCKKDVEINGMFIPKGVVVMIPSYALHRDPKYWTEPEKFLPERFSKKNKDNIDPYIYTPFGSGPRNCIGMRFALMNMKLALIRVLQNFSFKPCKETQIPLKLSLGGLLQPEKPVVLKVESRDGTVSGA
Sequence of 3',5'-cyclic-AMP phosphodiesterase 4B (Homo sapiens) (Q07343 whole entry, looked up): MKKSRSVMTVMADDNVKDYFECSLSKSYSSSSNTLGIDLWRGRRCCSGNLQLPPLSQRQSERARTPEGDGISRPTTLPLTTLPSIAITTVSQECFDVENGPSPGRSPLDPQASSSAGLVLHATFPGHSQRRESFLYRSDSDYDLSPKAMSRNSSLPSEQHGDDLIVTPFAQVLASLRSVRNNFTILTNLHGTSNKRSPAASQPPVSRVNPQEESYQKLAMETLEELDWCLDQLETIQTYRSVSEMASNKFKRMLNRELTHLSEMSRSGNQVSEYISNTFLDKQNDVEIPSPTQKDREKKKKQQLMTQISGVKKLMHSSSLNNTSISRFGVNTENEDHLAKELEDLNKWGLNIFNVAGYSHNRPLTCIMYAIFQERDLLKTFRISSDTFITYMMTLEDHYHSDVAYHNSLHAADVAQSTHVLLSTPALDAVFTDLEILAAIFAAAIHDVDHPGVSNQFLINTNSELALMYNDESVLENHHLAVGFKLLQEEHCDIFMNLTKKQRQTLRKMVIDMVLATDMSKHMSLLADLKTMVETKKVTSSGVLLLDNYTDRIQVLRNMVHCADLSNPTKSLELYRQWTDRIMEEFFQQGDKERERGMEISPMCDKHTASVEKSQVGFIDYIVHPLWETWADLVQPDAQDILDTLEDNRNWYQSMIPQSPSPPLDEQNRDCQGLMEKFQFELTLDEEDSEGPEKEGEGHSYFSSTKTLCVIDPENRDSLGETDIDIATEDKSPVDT
Sequence of Vitamin D3 receptor (Homo sapiens) (P11473 whole entry, looked up): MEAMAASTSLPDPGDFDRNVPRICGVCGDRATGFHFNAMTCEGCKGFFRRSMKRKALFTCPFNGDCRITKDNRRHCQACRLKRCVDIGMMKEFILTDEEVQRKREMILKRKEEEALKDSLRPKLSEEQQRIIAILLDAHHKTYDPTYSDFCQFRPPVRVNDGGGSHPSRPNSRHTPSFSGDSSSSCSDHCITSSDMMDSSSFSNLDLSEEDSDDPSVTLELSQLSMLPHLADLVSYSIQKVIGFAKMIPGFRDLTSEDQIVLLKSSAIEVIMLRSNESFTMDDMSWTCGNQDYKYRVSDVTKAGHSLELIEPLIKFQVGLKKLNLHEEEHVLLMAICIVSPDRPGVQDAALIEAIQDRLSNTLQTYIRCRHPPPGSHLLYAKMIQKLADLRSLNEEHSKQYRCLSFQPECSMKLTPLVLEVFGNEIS
Sequence of Peroxisome proliferator-activated receptor delta (Homo sapiens) (Q03181 whole entry, looked up): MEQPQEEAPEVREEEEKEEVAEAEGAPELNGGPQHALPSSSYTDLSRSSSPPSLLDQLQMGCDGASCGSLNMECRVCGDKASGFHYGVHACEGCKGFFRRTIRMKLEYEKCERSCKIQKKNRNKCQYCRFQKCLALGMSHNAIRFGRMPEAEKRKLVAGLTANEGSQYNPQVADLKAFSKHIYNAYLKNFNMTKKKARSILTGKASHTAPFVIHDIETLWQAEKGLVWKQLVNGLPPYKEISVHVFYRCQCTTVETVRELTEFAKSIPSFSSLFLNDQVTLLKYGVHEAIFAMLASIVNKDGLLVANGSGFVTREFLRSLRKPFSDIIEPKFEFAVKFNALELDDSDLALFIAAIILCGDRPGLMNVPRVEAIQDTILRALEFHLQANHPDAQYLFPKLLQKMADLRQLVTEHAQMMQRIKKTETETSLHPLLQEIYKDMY
Sequence of Peroxisome proliferator-activated receptor gamma (Homo sapiens) (P37231 whole entry, looked up): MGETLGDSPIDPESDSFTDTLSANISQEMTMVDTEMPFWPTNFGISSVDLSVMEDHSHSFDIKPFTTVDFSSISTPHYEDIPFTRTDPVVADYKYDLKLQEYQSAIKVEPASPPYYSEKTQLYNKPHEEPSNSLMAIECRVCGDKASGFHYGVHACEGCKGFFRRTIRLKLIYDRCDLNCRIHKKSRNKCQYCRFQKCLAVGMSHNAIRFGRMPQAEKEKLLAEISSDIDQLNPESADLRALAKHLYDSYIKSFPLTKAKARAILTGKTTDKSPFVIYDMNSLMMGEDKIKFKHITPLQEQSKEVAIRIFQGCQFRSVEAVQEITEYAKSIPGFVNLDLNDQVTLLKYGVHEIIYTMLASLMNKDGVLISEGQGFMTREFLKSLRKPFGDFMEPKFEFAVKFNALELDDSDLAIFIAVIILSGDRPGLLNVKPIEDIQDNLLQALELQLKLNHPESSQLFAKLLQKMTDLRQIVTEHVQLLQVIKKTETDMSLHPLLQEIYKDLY
Sequence of Bile acid receptor (Homo sapiens) (Q96RI1 whole entry, looked up): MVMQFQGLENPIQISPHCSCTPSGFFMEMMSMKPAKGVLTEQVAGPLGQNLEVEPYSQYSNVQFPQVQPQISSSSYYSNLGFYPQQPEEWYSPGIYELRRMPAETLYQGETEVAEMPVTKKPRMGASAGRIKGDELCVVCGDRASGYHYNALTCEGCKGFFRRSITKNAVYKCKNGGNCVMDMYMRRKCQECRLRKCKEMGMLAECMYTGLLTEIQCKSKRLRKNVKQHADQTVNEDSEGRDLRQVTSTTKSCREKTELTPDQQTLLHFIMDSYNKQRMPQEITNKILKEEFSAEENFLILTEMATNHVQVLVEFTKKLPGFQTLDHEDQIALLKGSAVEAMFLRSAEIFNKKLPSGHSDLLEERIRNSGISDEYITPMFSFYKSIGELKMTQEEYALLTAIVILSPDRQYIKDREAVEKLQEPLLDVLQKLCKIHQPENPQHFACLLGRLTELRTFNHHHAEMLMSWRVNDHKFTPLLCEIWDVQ

Cc1cc(C(C)(C)CC(C)(C)C)ccc1OCCOCC[N+](C)(C)Cc1ccccc1
14.2%: max response [14]
inactive: activity change, negative = inhibition [1] 18.1% | activity, negative = inhibition [2] 4.17% | Potency [3] > 20.6 µM | Potency [4] > 20.6 µM | Potency [5] | Potency [6] | Potency [7] | Potency [8] | outcome [10] | outcome [11] | Potency [12] | activation [13] -7.21% | outcome [15] | outcome [16] | Potency [17] | outcome [18] | Potency [19] | activation [20] 0.146% | Potency [21] | max response [22] -8.26% | max response [23] -29.5% | Potency [24] | max response [25] -12.4% | outcome [26]
active: Potency [9] 35.5 µM

c1ccc(N2CCN(c3nc(NCc4ccco4)c4ccccc4n3)CC2)cc1
inactive: activity change, negative = inhibition [1] -16.8% | activity, negative = inhibition [2] -28% | Potency [3] > 20.6 µM

CC1N(O)C(c2ccc(Cl)cc2Cl)N(O)C1(C)C (stereo not given)
inactive: activity change, negative = inhibition [1] -0.0716% | activity, negative = inhibition [2] 2.16% | Potency [3] > 20.6 µM

CCCCCCCCN[C@@H](C)[C@H](O)c1ccc(SC(C)C)cc1
inactive: activity change, negative = inhibition [1] 0.133% | activity, negative = inhibition [2] 7.39% | Potency [3] > 20.6 µM | Potency [4] > 20.6 µM | Potency [5] | Potency [27] | Potency [9]

C[C@H](CCC(=O)O)[C@H]1CC[C@@H]2[C@H]3CC[C@H]4C[C@@H](O)CC[C@@]4(C)[C@H]3CC[C@]21C
inactive: activity change, negative = inhibition [1] 13.9% | activity, negative = inhibition [2] -1.14% | Potency [3] > 20.6 µM | Potency [4] > 20.6 µM | Potency [5] | Potency [6]

— PubChem BioAssay (NCATS)
